Test [1] in a line: HepG2 liver cancer cell viability effects, profiling panel, resazurin fluorescence, 24 h, PK04 Diversity Set (AID 1172). The following applies: higher = more signal.
A short description of test [2]: basal S. cerevisiae growth modulation, no modifier, primary screen, OD600, strain BY4716, 24 h, basal condition (AID 1173). To be noted: OD600, 24 h, higher = more signal, called active from +8 up or from −8 down.
Test [3] is described as follows: MM1S myeloma cell viability, profiling panel, resazurin fluorescence, basal, 24 h, PK04 Diversity Set (AID 1174).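 Note: MM1S multiple myeloma cell line.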 The following applies: higher = more signal, called active from +8 up or from −8 down. A general note: Resazurin is reduced to fluorescent resorufin, in cell work by metabolically active cells.
Test [4] addresses Dihydroorotate dehydrogenase (quinone), mitochondrial (Plasmodium falciparum (isolate 3D7)) (UniProt Q08210). Briefly: PfDHODH enzyme inhibitors, primary screen, biochemical, C-terminal His tag, absorbance 600 nm (AID 1175).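 Note: recombinant parasite enzyme with a five histidine tag at its C terminus.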 To be noted: DCIP absorbance 600 nm, higher = more signal, called active from +8 up or from −8 down.
A short description of test [5]: P. aeruginosa biofilm formation inhibitors, primary screen, strain PAO1, LB-PBS medium, absorbance 600 nm (AID 1176). The following applies: P. aeruginosa PAO1 growth/biofilm, A600, 12 h; higher = more signal.
The nature of test [6]: S. cerevisiae RM11-1a growth modifiers, primary screen, strain RM11-1a, OD600, basal, 24 h (AID 1177).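 Note: cultures grown under basal conditions with no added stressor.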 The following applies: OD600, 24 h, higher = more signal, called active from +8 up or from −8 down.
A short description of test [7]: E. coli acrAB mutant growth effects, primary screen, E. coli filamentation inducers, strain DRC39, OD650, 24 h (AID 1178).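 Note: growth measured as culture turbidity by optical density at 650 nm.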 The following applies: higher = more signal, called active from +8 up or from −8 down.
Test [8] is described as follows: E. coli acrAB mutant growth effects, primary screen, E. coli filamentation inducers, strain DRC39, OD650, 48 h (AID 1179).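 Note: screen aims at cell division blockers that make cells filament.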 To be noted: E. coli DRC39 delta-acrAB growth, higher = more signal, called active from +8 up or from −8 down.
Test [9] in a line: RPMI8226 myeloma cell viability, profiling panel, resazurin fluorescence, basal, 24 h, PK04 Diversity Set (AID 1180).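 Note: RPMI8826 multiple myeloma cell line at 5000 cells per well.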 The following applies: higher = more signal.
For test [10], the target named is E3 ubiquitin-protein ligase XIAP (Homo sapiens) (UniProt P98170). In words: XIAP binders, primary screen, biophysical, small-molecule microarray, fluorescence 635 nm (AID 1181).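 Note: score merges 667 nm emission and signal to noise over triplicate slides.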 To be noted: small-molecule microarray binding, higher = more signal.
E3 ubiquitin-protein ligase XIAP (Homo sapiens), sequence (P98170 whole entry, looked up): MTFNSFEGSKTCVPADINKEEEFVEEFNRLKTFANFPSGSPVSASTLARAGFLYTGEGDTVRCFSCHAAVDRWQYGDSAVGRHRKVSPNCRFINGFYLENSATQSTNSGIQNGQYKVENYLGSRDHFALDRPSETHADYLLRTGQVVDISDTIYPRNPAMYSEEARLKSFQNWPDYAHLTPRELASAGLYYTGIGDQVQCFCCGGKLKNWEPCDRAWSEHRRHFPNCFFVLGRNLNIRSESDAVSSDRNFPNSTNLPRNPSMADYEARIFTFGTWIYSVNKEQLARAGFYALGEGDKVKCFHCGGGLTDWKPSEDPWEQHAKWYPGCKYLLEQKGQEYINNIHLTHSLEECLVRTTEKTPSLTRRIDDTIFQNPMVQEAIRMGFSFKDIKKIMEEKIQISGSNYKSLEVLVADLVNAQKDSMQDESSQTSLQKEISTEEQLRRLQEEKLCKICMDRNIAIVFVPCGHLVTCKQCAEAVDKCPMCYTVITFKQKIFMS
Test [11] deals with XIP peptide (Xip251-270) binding. In words: small-molecule binders of XIP peptide, primary screen, biochemical, small-molecule microarray, fluorescence 635/667 nm, 0.1 µg/mL protein (AID 1182). The following applies: fluorescent protein binding, 635 nm, higher = more signal, called active from +8 up or from −8 down.
The subject of the next test is XIP peptide (Xip251-270). In words: small-molecule binders of XIP peptide, primary screen, biochemical, small-molecule microarray, fluorescence 635/667 nm, 0.5 µg/mL protein (AID 1183). The following applies: small-molecule microarray binding, fluorescence 635 nm; higher = more signal.
The nature of test [12]: Plasmodium falciparum growth inhibition, primary screen, strain 3D7, DAPI fluorescence, 100 nL (AID 1184).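 Note: parasites grown inside human red blood cells in medium with human serum.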 To be noted: P. falciparum 3D7 growth, 3 d, higher = more signal.
Test [13] has as its target Homeobox protein Hox-A13 (Mus musculus) (UniProt Q62424). Briefly: inhibitors of HoxA13-DNA binding, primary screen, biochemical, fluorescence polarization, labeled oligonucleotide (AID 1185). To be noted: 15 min, higher = more signal, called active from +8 up or from −8 down. In general terms: In fluorescence polarisation assays a small probe gives low polarisation when free and higher when bound to something large.

A short description of test [14]: inhibitors of hydroxyurea-induced Chk1 phosphorylation, primary screen, imaging, HeLa, phospho-Chk1 antibody, percent positive cells (AID 1186). The following applies: hydroxyurea-induced phospho-Chk1 immunofluorescence imaging, higher = more signal.
Test [15] is described as follows: inhibitors of hydroxyurea-induced Chk1 phosphorylation, primary screen, imaging, HeLa, phospho-Chk1 nuclear intensity (AID 1187). To be noted: hydroxyurea-induced phospho-Chk1 immunofluorescence imaging, higher = more signal.

Activity calls are given as the source filed them. Unless noted, the rule behind the calls is not given here.

Homeobox protein Hox-A13 (Mus musculus), sequence (Q62424 whole entry, looked up): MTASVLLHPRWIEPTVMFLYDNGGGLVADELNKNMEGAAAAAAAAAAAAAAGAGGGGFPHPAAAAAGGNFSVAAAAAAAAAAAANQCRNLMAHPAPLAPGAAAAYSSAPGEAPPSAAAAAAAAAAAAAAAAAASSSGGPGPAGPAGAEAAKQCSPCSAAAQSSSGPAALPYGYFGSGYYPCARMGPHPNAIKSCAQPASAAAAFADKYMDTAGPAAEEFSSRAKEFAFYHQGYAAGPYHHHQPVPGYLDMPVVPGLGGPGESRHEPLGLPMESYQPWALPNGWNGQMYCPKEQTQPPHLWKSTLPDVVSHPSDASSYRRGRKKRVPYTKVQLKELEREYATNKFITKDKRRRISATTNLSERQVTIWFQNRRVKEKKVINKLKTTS
Dihydroorotate dehydrogenase (quinone), mitochondrial (Plasmodium falciparum (isolate 3D7)), sequence (Q08210 whole entry, looked up): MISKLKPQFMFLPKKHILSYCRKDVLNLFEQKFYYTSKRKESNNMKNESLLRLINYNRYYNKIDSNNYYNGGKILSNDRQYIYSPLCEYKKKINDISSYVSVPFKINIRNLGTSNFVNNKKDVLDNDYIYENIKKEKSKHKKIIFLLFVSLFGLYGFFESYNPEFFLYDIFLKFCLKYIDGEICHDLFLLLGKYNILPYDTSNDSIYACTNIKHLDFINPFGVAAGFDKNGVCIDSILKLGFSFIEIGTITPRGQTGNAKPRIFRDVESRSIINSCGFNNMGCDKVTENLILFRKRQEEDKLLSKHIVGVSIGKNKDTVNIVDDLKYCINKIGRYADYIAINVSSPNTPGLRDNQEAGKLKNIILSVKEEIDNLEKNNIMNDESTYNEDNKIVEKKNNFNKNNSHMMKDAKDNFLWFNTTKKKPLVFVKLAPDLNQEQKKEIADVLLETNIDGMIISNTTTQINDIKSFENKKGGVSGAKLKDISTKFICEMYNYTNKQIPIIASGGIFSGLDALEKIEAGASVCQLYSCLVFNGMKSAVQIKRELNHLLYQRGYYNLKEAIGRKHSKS

As for `COC(=O)[C@@]1(Cc2ccccc2)[C@H]2c3cc(C(=O)N(C)C)n(Cc4ccc(S(C)(=O)=O)cc4)c3C[C@H]2CN1C(=O)c1ccccc1`, the z-score in test [1] is -1.17; in test [2], 1.33 (inactive); in test [3], -2.74 (inactive); in test [5], 1.47 (inactive); in test [6], 0.879 (inactive); in [7], -1.1 (inactive). Further, the z-score in test [8] was -1.28 (inactive); in test [9], -0.668; in test [12], -1.5; in test [13], -5.44 (inactive); in [14], 0.492 (inactive); in test [15], 0.38 (inactive). Moreover, the composite z-score in test [4] was -0.316 (inactive); in [10], 0.291; in [11] it was 1.22 (inactive); with XIP peptide (Xip251-270) it was 0.721.

For `COCCOC(=O)N1C(=O)[C@@]2(c3cc(C#CCCO)ccc31)[C@H](c1ccccc1OCCO)N1[C@H](c3ccccc3)[C@H](c3ccccc3)OC(=O)[C@H]1[C@@H]2C(N)=O`, the z-score in [1] was -0.0989; in test [2], 1.42 (inactive); in [3], -1.49 (inactive); in test [5] it was -0.0199 (inactive); in [6] it was 2.34 (inactive); in test [7], 0.641 (inactive). The z-score was -0.605 (inactive) in test [8]; -1.45 in test [9]; -2.22 in test [12]; -3.69 (inactive) in test [13]; -0.271 (inactive) in test [14]; -0.0408 (inactive) in [15]. The composite z-score is -0.0125 (inactive) in test [4], -0.02 in [10], 0.316 (inactive) in test [11] and 0.732 in the test with XIP peptide (Xip251-270).

As to `CC1CC/C=C\[C@H]2OC34C=CCN(C(C)(C)C)C(=O)[C@H]3N(CCCO)C(=O)[C@@H]4C2C(=O)O1` (some centres undefined), the z-score in test [1] was -0.216; in [2], 1 (inactive); in test [3], -0.32 (inactive); in test [5], 0.261 (inactive); in test [6], 0.0605 (inactive); in test [7], -0.282 (inactive). The z-score was -0.52 (inactive) in test [8]; 0.276 in test [9]; 0.428 in test [12]; -3.59 (inactive) in test [13]; 0.0854 (inactive) in test [14]; -0.248 (inactive) in test [15]. For the same compound, the composite z-score in test [4] is -0.555 (inactive); in test [10] it was -0.02; in test [11] it was 0.453 (inactive); in the test with XIP peptide (Xip251-270), 0.774.

For `O=C1O[C@H](c2ccccc2)[C@H](c2ccccc2)N2[C@H]1[C@@H](C(=O)O)[C@]1(C(=O)Nc3ccc(C#CCCO)cc31)[C@H]2c1ccc(OCCO)cc1`, the z-score was 0.174 in [1]; -0.829 (inactive) in test [2]; 0.686 (inactive) in test [3]; 0.967 (inactive) in test [5]; 0.159 (inactive) in test [6]; 0.312 (inactive) in test [7]. Further, the z-score in [8] is 0.471 (inactive); in test [9] it was 0.68; in test [12] it was -0.481; in test [13], -5.39 (inactive); in [14] it was -0.255 (inactive); in test [15], -0.132 (inactive). For the same compound, the composite z-score in test [4] is -1.01 (inactive); in [10] it was -0.177; in test [11], 0.671 (inactive); with XIP peptide (Xip251-270) it was 0.856.

In the case of `CN(C)CCCNC(=O)[C@@]1(C)c2ccccc2C(=O)N(Cc2ccc(OC(F)(F)F)cc2)[C@H]1c1ccc(CO)cc1`, the z-score in test [1] is -0.732; in test [2], -1.69 (inactive); in test [3], -1.18 (inactive); in test [5] it was 0.236 (inactive); in test [6] it was -0.164 (inactive); in [7], 0.967 (inactive). Besides, the z-score was -1.26 (inactive) in test [8]; 0.415 in test [9]; -1.94 in test [12]; -1.98 (inactive) in [13]; 0.395 (inactive) in test [14]; 0.0436 (inactive) in test [15]. Moreover, the composite z-score was -0.397 (inactive) in test [4], -0.156 in test [10], 0.784 (inactive) in test [11] and 0.778 with XIP peptide (Xip251-270).

With `C=CCNC(=O)[C@H]1[C@@H]2C(=O)O[C@@H](c3ccccc3)[C@@H](c3ccccc3)N2[C@@H](c2ccc(OCCO)cc2)[C@]12C(=O)Nc1ccc(C#CC3(O)CCCCCC3)cc12`, the z-score in test [1] was -0.311; in [2], 0.868 (inactive); in test [3], -0.823 (inactive); in test [5] it was 0.898 (inactive); in [6], 2.62 (inactive); in [7], 0.352 (inactive). The z-score is 0.988 (inactive) in test [8]; -0.987 in [9]; -2.09 in test [12]; -1.83 (inactive) in test [13]; 0.541 (inactive) in test [14]; 1.15 (inactive) in test [15]. Besides, the composite z-score is -0.0685 (inactive) in [4], -0.224 in test [10], 0.38 (inactive) in [11] and 0.821 in the test on XIP peptide (Xip251-270).

In the case of `C[C@@H]1ON(c2ccccc2)[C@H](c2ccccc2)[C@H]1C(=O)O`, the z-score in test [1] is 0.0656; in test [2] it was 0.0157 (inactive); in test [3], -0.0211 (inactive); in [5], 0.188 (inactive); in test [6], 0.058 (inactive); in test [7], -0.636 (inactive). Also, the z-score was -1.02 (inactive) in [8]; 0.481 in test [9]; -0.413 in test [12]; -0.711 (inactive) in test [13]; 0.0099 (inactive) in test [14]; 0.203 (inactive) in [15]. In addition, the composite z-score in test [4] is 0.341 (inactive); in [10], -0.0343; in [11], -0.117 (inactive); with XIP peptide (Xip251-270) it was 0.0627.

Consider `COc1ccc(C(=O)Nc2cccc(CN3C(=O)[C@]4(O[C@H](CC(=O)N5Cc6ccccc6C[C@H]5CO)[C@@H]([Si](C)(C)c5ccc(OC)cc5)[C@@H]4C)c4ccccc43)c2)cc1`, for which the z-score in [1] was 0.256; in [2] it was 1.49 (inactive); in [3], -1.38 (inactive); in test [5] it was 0.425 (inactive); in [6] it was 2.82 (inactive); in test [7], 0.0049 (inactive). Also, the z-score is 0.0565 (inactive) in [8]; -0.891 in [9]; -2.94 in test [12]; -2.35 (inactive) in [13]; 1.01 (inactive) in test [14]; 0.835 (inactive) in test [15]. For the same compound, the composite z-score in test [4] was -3.9 (inactive); in test [10], 0.187; in [11], -0.335 (inactive); in the test on XIP peptide (Xip251-270) it was 0.697.

Take `CCOC(=O)C[C@H]1[C@H](OC(=O)c2cc3ccccc3oc2=O)[C@@H](NC(=O)CC(C)C)c2cc(OCCCO)ccc2N1C(=O)Cc1ccc(OC)cc1`: the z-score in test [1] is -0.74; in [2], -0.628 (inactive); in [3] it was -0.233 (inactive); in test [5] it was -0.423 (inactive); in test [6], -0.746 (inactive); in [7] it was -0.715 (inactive). The z-score was -1.18 (inactive) in test [8]; -0.72 in [9]; -2.45 in [12]; -4.83 (inactive) in test [13]; 0.372 (inactive) in [14]; -0.268 (inactive) in test [15]. Moreover, the composite z-score is -0.144 (inactive) in test [4], -0.284 in test [10], 0.101 (inactive) in test [11] and 0.686 in the test on XIP peptide (Xip251-270).

For the origin of these results see PubChem BioAssay.
